An excerpt weighted towards active compounds, which were near 21% of everything screened.
RORgamma inh – ROR gamma (mouse) transcription inhibition. P51450. Drosophila S2 Gal4-RORgamma UAS-luciferase reporter, 20 h. Potency, µM (doses to about 53.6 µM), for the others: at the top dose activity change, negative = inhibition, usual class: inhibitors. 5.4% of 310,000 active. AID 2551; note: potency is the fitted concentration of half-maximal effect; nearly all actives have a fitted effect of over 60% in size
Target sequence (P51450 whole entry, looked up, the tested form may be a part): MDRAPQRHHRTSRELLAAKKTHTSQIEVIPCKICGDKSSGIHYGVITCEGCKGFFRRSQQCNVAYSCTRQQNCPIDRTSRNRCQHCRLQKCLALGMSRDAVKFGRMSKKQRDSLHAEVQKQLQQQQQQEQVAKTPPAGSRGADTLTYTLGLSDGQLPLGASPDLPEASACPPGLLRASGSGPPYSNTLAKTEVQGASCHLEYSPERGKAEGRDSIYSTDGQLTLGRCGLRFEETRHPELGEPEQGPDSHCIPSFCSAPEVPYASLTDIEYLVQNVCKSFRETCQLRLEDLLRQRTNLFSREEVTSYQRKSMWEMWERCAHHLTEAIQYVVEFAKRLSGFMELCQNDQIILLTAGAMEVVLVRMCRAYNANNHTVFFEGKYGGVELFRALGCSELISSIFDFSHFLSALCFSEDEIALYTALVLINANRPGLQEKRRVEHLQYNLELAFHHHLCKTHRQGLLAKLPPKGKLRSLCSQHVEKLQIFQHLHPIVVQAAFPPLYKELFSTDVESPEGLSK
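Stable Schneider cell line, Gal4 DNA-binding domain fused to ROR gamma, UAS-luciferase. Cmpd 1 hr RT → CuSO4 700 uM final → 20 hr RT → luciferase reagent 10 min → luminescence.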
VP16 counter – Gal4-VP16 reporter inhibition counter-screen. Drosophila S2 Gal4-VP16 UAS-luciferase, luminescence, 20 h. AID 2546. Potency, µM (series often up to 53.6 µM), without a hit: top-dose activity, negative = inhibition, usual class: inhibitors. 3.5% of 310,000 active;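 note: Gal4-VP16 expression switched on by copper sulfate through the metallothionein promoter; potency is the fitted concentration of half-maximal effect; nearly all actives have a fitted effect of over 50% in size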
IL-1B inflam inh – inhibitors of inflammasome signaling (IL-1 beta secretion); 4.7% of 360,000 active; activity change, % at 57.5 µM; THP-1 LPS/ATP IL-1B secretion, AlphaLISA, 16 h; active compounds read low; in the data active = activity change below about -50%; inconclusive = mostly about -30% to -49%
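THP-1 cells pretreated 1 hr with compounds (up to 57.5 uM final), then stimulated with LPS (250 ng/mL final) plus ATP (1.25 mM final); secreted IL-1B measured by AlphaLISA after 16 hr, decreased signal indicating inhibition.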
TDP1 cell noCPT – qHTS for Inhibitors of human tyrosyl-DNA phosphodiesterase 1 (TDP1): qHTS in cells in absence of CPT; DT40 Tdp1-/- hTDP1 cells, no CPT, ATP luminescence, 48 h; Potency, µM (titrated, usually from 46.2 µM), for inactives: at the highest dose activity change, negative = growth inhibition, actives largely listed as inhibitors; 15% of 420,000 active; AID 686978, 2013; note: potency is the fitted concentration of half-maximal effect; nearly all actives have a fitted effect of over 55% in size
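Readout: luminescence from CellTiter-Glo after 30 min in the dark at RT. Cells: DT40 Tdp1-/- with stable hTDP1, 400/well. Exposure: compounds alone, ≥48 hr, 37 °C.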
ELG1 DNA repair – ELG1-dependent DNA repair inhibition | 2.3% of 330,000 active | HEK293T ELG1-luciferase reporter, luminescence, 16 h; DNA damage induced by 5-fluorouridine | AID 504467 | Potency, µM (top dose mostly 46.1 µM), without a hit: top-dose activity change, negative = inhibition, actives largely listed as inhibitors; note: potency is the fitted concentration of half-maximal effect; nearly all actives have a fitted effect of over 55% in size
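Cells (2,000 per well) received 5-fluorouridine plus test compound or DMSO and were incubated 16 hr at 37 °C, 5% CO2. Luciferase activity was read by luminescence 30 min after ONE-Glo addition; signal suppression marked inhibition of damage-induced ELG1 function.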
TDP1 cell CPT – DT40-hTDP1 cell growth loss with CPT; Potency, µM (doses to about 46.2 µM), without a hit: at the highest dose activity change, negative = growth inhibition, most hits filed as inhibitors; chicken DT40 Tdp1-/-;hTDP1 cells + 20 nM CPT, ATP luminescence, 48 h; 12% of 420,000 active; AID 686979; note: potency is the fitted concentration of half-maximal effect; nearly all actives have a fitted effect of over 55% in size
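Chicken DT40 Tdp1-/- cells complemented with human TDP1, 400 cells/well, exposed to compounds plus 20 nM camptothecin for at least 48 h at 37 C; viability read as ATP content by CellTiter-Glo luminescence.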
* marks the source's active call; other numbers are inactive results; ? = inconclusive; . = no result shown; ! = not active in a repeat; [ ] = another dose, or the depositor's remark. Unless noted, calls come from the whole dose curve; as a rule, active = well fitted curve in the direction sought with a large enough effect; inconclusive = small, poorly fitted or top-dose-only effect, or another doubt; inactive = no such curve, though single readings can be large; an effect the other way counts as inactive or inconclusive. % is set by controls: 0 for no effect and ±100 for the full control effect.

SMILES | RORgamma inh | VP16 counter | IL-1B inflam inh | TDP1 cell noCPT | ELG1 DNA repair | TDP1 cell CPT
O=C(NNC(=S)Nc1ccc(Cl)cc1Cl)c1ccc(N2CCOCC2)c([N+](=O)[O-])c1 | 11µM* | ? | -11 | -4% | 6% | -2%
CCO[C@@H]1OC(C(=O)N2CCN(Cc3ccccc3)CC2)=C[C@H](C2CC2)[C@H]1CCCO | 13% | -6% | -8 | ? | 15% | ?
CCN1CCN(CCCNC(=O)CN2C(=O)c3cccnc3Oc3ccc(Cl)cc32)CC1 | -6% | -1% | -3 | 6% | 4% | -11%
CSc1ccc(CN2CCCN(C)CC2)cc1 | -15% | 5% | -11 | -2% | 0% | -7%
CC(C)(C)c1ccc(C(=O)N2CCC2(C)C(=O)Nc2cccc3ccccc23)cc1 (stereo not drawn) | . | . | -16 | 23µM* | . | 16µM*
CCCSc1nc2sc3c(c2c(=O)[nH]1)CCN(Cc1ccccc1)C3 | 13% | -4% | 38 | 21µM* | . | ?
COc1ccc(NC(=O)CSc2ncccc2C(=O)OC(C)C)cc1OC | 3% | 2% | -6 | 12µM* | ? | 12µM*
O=C(COc1ccc(Cl)cc1)Nc1ccc(C(=O)NCc2cccnc2)cc1 | 8% | -7% | 0 | 9.2µM* | ? | 12µM*
Cc1nn(-c2ccccc2)c(N)c1N=Nc1ccccc1 | -38% | -6% | -68* | 21µM* | ? | ?
O=C(/C=C/c1ccccc1)N1c2ccccc2Sc2ccc(C(F)(F)F)cc21 | ? | ? | -1 | -8% | ? | -9%
COC1=CC(=O)C[C@@H](C)[C@]12Oc1c(Cl)c(OC)cc(OC)c1C2=O | -27% | -11% | -2 | 17µM* | 9% | ?
Cc1ccc(C(=O)c2no[n+]([O-])c2C(=O)c2ccc(C)cc2)cc1 | ? | ? | -91* | 5.8µM* | ? | 2.9µM*
COCCn1c(=O)[nH]c2cc(C(=O)N3CCN(c4cccc(C(F)(F)F)c4)CC3)ccc2c1=O | ? | ? | -7 | 13µM* | ? | 21µM*
CCN(CC)CCNc1ccc2nnc(CCNS(=O)(=O)c3ccc(C)cc3)n2n1 | -1% | -8% | -23 | 2% | 14% | -13%
COc1ccc2nc(NC(=O)CSc3nc4ccccc4o3)sc2c1 | ? | ? | 2 | ? | ? | ?
CC(=O)Nc1ccc(S(=O)(=O)Nc2ccc3c(c2)CCC3)cc1 | ? | ? | -3 | 13µM* | ? | -75%
COc1ccc(/C=N/n2cnc3c([nH]c4ccc(F)cc43)c2=O)cc1CN1CCCC1 | -80% | 11µM* | 33 | 3.3µM* | -1% | 5.2µM*
CCOc1cccc(NC(=O)c2ccc(S(=O)(=O)N(C)C)cc2)c1 | 34% | 17% | -8 | ? | -13% | ?
COc1ccc(Nc2nc(NCC3CCCO3)c3ccccc3n2)c(OC)c1 (stereo not drawn) | -9% | -1% | . | 15µM* | 13µM* | 16µM*
Cc1cc(F)ccc1-c1cc(C(=O)NCc2ccc(C(F)(F)F)cc2)[nH]n1 | . | . | -4 | -26% | . | ?
CN(C(=O)COC(=O)c1cc(NS(=O)(=O)c2cc([N+](=O)[O-])ccc2Cl)ccc1O)C1CCCCC1 | ? | -6% | -81* | -6% | -14% | -25%
Cc1cc2c(cc1C)N[C@]1(C[C@H]3CCCC(=O)N4CC[C@@H](C1)[C@@H]34)C(=NCc1ccccc1)N2 | . | . | . | 11µM* | . | 11µM*
COc1cccc(CNC(=O)CCNS(=O)(=O)c2ccc3c(c2)CC(C)N3C(C)=O)c1 (stereo not drawn) | -6% | -2% | -23 | ? | 8.2µM* | ?
Nc1nonc1-c1nc2ccccc2n1Cc1c(Cl)cccc1Cl | . | . | . | -32% | . | -12%
Cc1ccccc1C(=O)N1CCN(c2ccc([N+](=O)[O-])c(NCc3ccco3)c2)CC1 | 21% | -6% | -11 | ? | ? | ?
SMILES | RORgamma inh | VP16 counter | IL-1B inflam inh | TDP1 cell noCPT | ELG1 DNA repair | TDP1 cell CPT
CN(C)c1nc(NCc2ccccc2)nc(N/N=C/c2cccc(Br)c2)n1 | 3.5µM* | 11µM* | -5 | 7.3µM* | ? | 5.8µM*
CCCCC(=O)Nc1ccc(NC(=S)NC(=O)CC)cc1OC | 13µM* | -1% | -1 | -18% | 3% | ?
COc1ccccc1OCCOc1ccc(/C=C2\C(=N)N3N=C(S(C)(=O)=O)SC3=NC2=O)cc1 | ? | -7% | -17 | 23µM* | -6% | ?
COc1ccc(-c2cc(CNc3nc(NC(C)C)nc4cc(-c5ccccc5)sc34)on2)cc1 | . | . | -107* | 3.7µM* | . | 4.1µM*
CCN(CC)C(=O)C1=C(C)N(CCC2=CCCCC2)C(=O)C(CC(=O)NCCCN(C)C)C1 (stereo not drawn) | . | . | 34 | -2% | . | -3%
CN(CC(=O)Nc1ccc(Cl)c(C(F)(F)F)c1)C(=O)CCN1C(=O)C2CCCCC2C1=O (stereo not drawn) | . | . | 1 | 23µM* | 4% | 23µM*
COc1ccc2c(c1)C(CC(=O)NN)CCC2 (stereo not drawn) | . | . | 26 | -4% | . | -29%
COc1ccc(-c2nsc3c(SCC(=O)Nc4cc(C)ccc4C)ncnc23)cc1 | -2% | ? | . | . | 14% | .
Cc1nn(-c2ccc(N3CCCCC3)nn2)c(C)c1CCC(=O)Nc1ccccc1F | -10% | -3% | ? | ? | ? | ?
CCOC(=O)C1CCCN(C(=O)c2cnn(-c3ncc4c(n3)-c3ccccc3CC4)c2C)C1 (stereo not drawn) | . | . | . | -6% | . | 2%[9.04 µM]
COc1cccc(NC(=O)CN(C)CC(=O)Nc2ccc(C)c([N+](=O)[O-])c2)c1 | ? | ? | -3 | 10µM* | 18µM* | ?
COCCn1c(CNC(=O)c2cc([N+](=O)[O-])ccc2Cl)nc2cccnc21 | . | . | . | -15% | . | -22%
COC(=O)c1sccc1NC(=O)CC1C(=O)NCCN1C(=O)c1ccc(F)cc1 (stereo not drawn) | -3% | -3% | 27 | 10% | -2% | 12%
Cc1noc(C)c1C(=O)N1CCCC(N2CCN(c3cccc(C(F)(F)F)c3)CC2)C1 (stereo not drawn) | ? | 2% | 16 | -20% | -19% | -17%
CCOC(=O)C(C(=O)Nc1cccc(C)n1)C1CCCCC1 (stereo not drawn) | -5% | 9% | 0 | ? | -13% | ?
O=C(O)C1CSC(c2coc3ccccc3c2=O)N1 (stereo not drawn) | 1% | ? | 1 | ? | -1% | 26µM*
